The values that follow come from PubChem BioAssay (NCI).

Some test systems named below: SR leukemia; RPMI-8226 leukemia; OVCAR-8 ovarian; OVCAR-5 ovarian; OVCAR-4 ovarian; SK-OV-3 ovarian; IGROV1 ovarian; OVCAR-3 ovarian; HS 578T breast; NCI/ADR-RES ovarian; T-47D breast; BT-549 breast; MDA-MB-435 melanoma; SW-620 colon; MCF7 breast; HCT-116 colon; HCC-2998 colon; KM12 colon.
Holding throughout (experiment): NCI-60 one-dose screen, 48 h (100 = growth as untreated, 0 = no growth, -100 = all killed)
Settings in all cases: 10 µM unless noted

This is part of a sample that, as a whole, favours compounds with a hit. Of some 83,000 tested, about 20% had one in any assay.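 Growth was measured after 48 h exposure to one concentration of compound in 96-well plates. Values under 10 count as active.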 A number with no mark means an inactive call. Activity calls are given as the source filed them.

Turning to `COc1ccc(C(=O)c2sc3nc4c(cc3c2N)CCCC4)cc1OC`, the growth is -7.02% (active) with SR leukemia; 10.4% with RPMI-8226 leukemia; 43.1% with OVCAR-8 ovarian; 86.9% in the assay on OVCAR-5 ovarian; 60.7% with OVCAR-4 ovarian; 71.6% with SK-OV-3 ovarian. Moreover, the growth is 35.9% in the assay with IGROV1 ovarian; 20.6% with OVCAR-3 ovarian; 74% in the assay on HS 578T breast; 19.7% in the assay on NCI/ADR-RES ovarian; 15.5% with T-47D breast; 24.1% with BT-549 breast. For the same compound, the growth is -9.21% (active) in the assay with MDA-MB-435 melanoma; 34.6% in the assay on SW-620 colon; 27.1% in the assay on MCF7 breast; 19.4% with HCT-116 colon; 109% in the assay with HCC-2998 colon; 26.9% in the assay with KM12 colon.

As to `O=C1CC(c2nc3ccccc3s2)CN1C1CCCCC1` (configuration not stated), the growth in the assay with SR leukemia is 97.1%; in the assay with RPMI-8226 leukemia it was 98.4%; in the assay on OVCAR-8 ovarian, 95.4%; in the assay on OVCAR-5 ovarian, 99.8%; in the assay with OVCAR-4 ovarian, 94.1%; in the assay with SK-OV-3 ovarian, 91.6%. The growth in the assay with IGROV1 ovarian is 95%; with OVCAR-3 ovarian, 101%; in the assay with HS 578T breast it was 98.9%; in the assay with NCI/ADR-RES ovarian it was 89.4%; in the assay with T-47D breast it was 88.2%; with BT-549 breast, 97.1%. The growth is 107% in the assay on MDA-MB-435 melanoma; 107% in the assay with SW-620 colon; 89.1% in the assay with MCF7 breast; 108% in the assay on HCT-116 colon; 95.2% with HCC-2998 colon; 98% in the assay with KM12 colon.

Consider `Cn1cc(-c2csc(-c3cn(C)c4ncccc34)n2)c2ccccc21`, for which the growth with SR leukemia was 9.51% (active); in the assay on RPMI-8226 leukemia it was 22.4%; in the assay on OVCAR-8 ovarian, 30.2%; with OVCAR-5 ovarian it was 64.6%; in the assay with OVCAR-4 ovarian it was 71.6%; with SK-OV-3 ovarian it was 36.6%. For the same compound, the growth was 42.8% with IGROV1 ovarian; -4.76% (active) in the assay on OVCAR-3 ovarian; 46% in the assay on HS 578T breast; 22.8% in the assay with NCI/ADR-RES ovarian; 31.8% with T-47D breast; 22% in the assay on BT-549 breast. In addition, the growth in the assay on MDA-MB-435 melanoma is -40.1% (active); in the assay with SW-620 colon it was 20.7%; with MCF7 breast, 13%; in the assay on HCT-116 colon it was 20.5%; with HCC-2998 colon, 37.6%; in the assay with KM12 colon it was 23.1%.

In the case of `Cc1cc(Nc2nc(-c3cccnc3)nc3ccccc23)n[nH]1`, the growth in the assay with SR leukemia is 15.5%; with RPMI-8226 leukemia, 98.8%; in the assay on OVCAR-8 ovarian, 80.6%; with OVCAR-5 ovarian, 65.9%; in the assay on OVCAR-4 ovarian it was 60.8%; in the assay on SK-OV-3 ovarian, 21.9%. Moreover, the growth in the assay with IGROV1 ovarian was 28.9%; in the assay on OVCAR-3 ovarian, 59%; with HS 578T breast it was 5.1% (active); in the assay on NCI/ADR-RES ovarian, 69.3%; in the assay on T-47D breast, 27.2%; in the assay on BT-549 breast it was 47.2%. Also, the growth in the assay with MDA-MB-435 melanoma was 56.2%; with SW-620 colon, 47%; with MCF7 breast, 23%; with HCT-116 colon, 30.9%; in the assay with HCC-2998 colon, 69.7%; in the assay on KM12 colon, 19.1%.

`C=CC[N+]1(CC)CCN=C1CCCCCCCCCCCCCCCCC` (configuration not stated): the growth was -64.7% (active) with SR leukemia; -54.7% (active) in the assay with RPMI-8226 leukemia; -95.2% (active) with OVCAR-8 ovarian; -97.5% (active) with OVCAR-5 ovarian; -72.2% (active) with OVCAR-4 ovarian; -78.9% (active) with SK-OV-3 ovarian. In addition, the growth with IGROV1 ovarian was -86% (active); with OVCAR-3 ovarian, -94.1% (active); with HS 578T breast, -41.3% (active); in the assay on NCI/ADR-RES ovarian, -21.6% (active); in the assay with T-47D breast it was -62.9% (active); in the assay with BT-549 breast, -75.9% (active). In addition, the growth in the assay with MDA-MB-435 melanoma was -85% (active); with SW-620 colon, -89.7% (active); with MCF7 breast it was -81.7% (active); in the assay on HCT-116 colon, -100% (active); in the assay with HCC-2998 colon, -73.5% (active); in the assay with KM12 colon it was -97.9% (active).

For `Cc1nc2sc(C(=O)Nc3cccc4c3OCCO4)c(N)c2cc1C(C)O` (configuration not stated), the growth in the assay on SR leukemia was 26.4%; with RPMI-8226 leukemia it was 26.5%; with OVCAR-8 ovarian it was 49.5%; in the assay with OVCAR-5 ovarian, 73.7%; in the assay with OVCAR-4 ovarian, 69.4%; in the assay with SK-OV-3 ovarian, -11.4% (active). For the same compound, the growth in the assay with IGROV1 ovarian is 49%; with OVCAR-3 ovarian, 7.73% (active); in the assay with HS 578T breast it was 33.5%; with NCI/ADR-RES ovarian, 31%; with T-47D breast, -13.2% (active); with BT-549 breast, 56.1%. Also, the growth was -39.2% (active) with MDA-MB-435 melanoma; 22.4% in the assay on SW-620 colon; 11.2% with MCF7 breast; 31.3% in the assay with HCT-116 colon; 66.5% in the assay with HCC-2998 colon; 20.7% in the assay on KM12 colon.

As to `CC/C=C\C[C@H](O)C/C=C1/C(=O)C=C[C@@H]1C/C=C\CCCC(=O)OC(C)C`, the growth with SR leukemia is -27% (active); with RPMI-8226 leukemia, -21.6% (active); in the assay with OVCAR-8 ovarian, 5.63% (active); in the assay on OVCAR-5 ovarian it was 9.35% (active); with OVCAR-4 ovarian it was 23.3%; in the assay on SK-OV-3 ovarian it was 16.4%. Also, the growth in the assay with IGROV1 ovarian is -2.92% (active); with OVCAR-3 ovarian, -39.6% (active); in the assay on HS 578T breast, 53.9%; with NCI/ADR-RES ovarian it was 6.4% (active); in the assay on T-47D breast, 6.79% (active); with BT-549 breast it was -18.3% (active). Also, the growth in the assay with MDA-MB-435 melanoma was 2.16% (active); with SW-620 colon it was 0.553% (active); in the assay on MCF7 breast, 3.64% (active); with HCT-116 colon, -70.1% (active); in the assay with HCC-2998 colon, -88% (active); in the assay on KM12 colon it was -62.2% (active).

Consider `CNc1cc2nc3cc(NC)c(C)cc3cc2cc1C`, for which the growth with SR leukemia is -27.6% (active); with RPMI-8226 leukemia it was 3.16% (active); in the assay with OVCAR-8 ovarian, 2.25% (active); with OVCAR-5 ovarian it was 24.5%; in the assay with OVCAR-4 ovarian, 10.8%; in the assay with SK-OV-3 ovarian, 12.7%. In addition, the growth in the assay on IGROV1 ovarian was 21.1%; in the assay on OVCAR-3 ovarian, 3.6% (active); in the assay on HS 578T breast, 13.1%; with NCI/ADR-RES ovarian, 40.7%; in the assay with T-47D breast it was 7.86% (active); with BT-549 breast, 20.6%. Besides, the growth in the assay on MDA-MB-435 melanoma was 41.7%; with SW-620 colon, 8.75% (active); with MCF7 breast it was 3.03% (active); with HCT-116 colon, 5.54% (active); in the assay on HCC-2998 colon, 18.7%; with KM12 colon, -40.7% (active).

On to `CC(=O)O[C@H]1CC[C@]2(C)[C@H]3CC[C@@H]4[C@H]5[C@H](C(C)C)CC[C@]5(C(=O)OCC(CO)(CO)N=C(N)N)CC[C@@]4(C)[C@]3(C)CC[C@H]2C1(C)C`, for which the growth was -13.6% (active) with SR leukemia; 4.55% (active) with RPMI-8226 leukemia; -31.9% (active) in the assay on OVCAR-8 ovarian; 99.1% with OVCAR-5 ovarian; 87.9% in the assay with OVCAR-4 ovarian; 91.2% with SK-OV-3 ovarian. The growth with IGROV1 ovarian was 24.3%; with OVCAR-3 ovarian, 18.9%; with HS 578T breast, 93.7%; with NCI/ADR-RES ovarian, 76.8%; in the assay with T-47D breast, 44.6%; with BT-549 breast it was 108%. Besides, the growth in the assay on MDA-MB-435 melanoma was 22.6%; with SW-620 colon it was -71.5% (active); with MCF7 breast, 4.01% (active); in the assay with HCT-116 colon, -76.1% (active); with HCC-2998 colon, -60.9% (active); with KM12 colon, 17.4%.
